Data from PubChem BioAssay (NCI).
This is part of a sample that, as a whole, favours compounds with a hit. Of some 79,000 tested, about 15% had one in any assay. The source made the active and inactive calls. Rule as the data show it: active = growth inhibition above about 70%; inactive = the rest.

Experiments:
[1] = NCI Yeast Anticancer Drug Screen. Data for the mec2-1 strain (AID 157); settings: S. cerevisiae mec2-1 strain, active compounds read high
Procedure, shortened: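 Growth inhibition is read against vehicle-treated controls after compound exposure of the mec2-1 yeast strain, which is defective in DNA damage repair or cell cycle control.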

[2] = NCI Yeast Anticancer Drug Screen. Data for the rad14 strain (AID 159);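 also: 0% = growth of vehicle-treated control cultures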; settings: S. cerevisiae rad14 strain growth inhibition, active compounds read high
Procedure, shortened: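 Growth inhibition vs vehicle controls; genetically altered yeast strain (DNA damage repair defect) treated with test compounds.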

[3] = NCI Yeast Anticancer Drug Screen. Data for the sgs1 mgt1 strain (AID 161);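 also: 0% = growth of cultures given vehicle only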; settings: S. cerevisiae sgs1 mgt1 strain, active compounds read high
Procedure, shortened: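 Yeast cells carrying a defined DNA-repair defect were exposed to test compounds. Growth inhibition was measured relative to vehicle-treated controls.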

[4] = NCI Yeast Anticancer Drug Screen. Data for the CLN2oe strain (AID 163);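 also: 0% = growth of vehicle-only control cultures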; settings: S. cerevisiae CLN2oe strain, active compounds read high
Procedure, shortened: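 Compound-treated yeast; growth vs vehicle ctrl = % inhibition. Genetically altered strain (cell-cycle control).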

[5] = NCI Yeast Anticancer Drug Screen. Data for the cln2 rad14 strain (AID 165);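 also: 0% = growth equal to vehicle treated cultures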; settings: S. cerevisiae cln2 rad14 strain, active compounds read high
Procedure, shortened: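 Growth inhibition, relative to vehicle-treated controls, is the read-out. The test organism is a yeast strain with defined genetic alterations, cln2 rad14.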

[6] = NCI Yeast Anticancer Drug Screen. Data for the bub3 strain (AID 167); settings: S. cerevisiae bub3 mutant strain, active compounds read high
Procedure, shortened: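 Readout: yeast growth inhibition, expressed relative to vehicle-only wells. The test organism is a mutant strain from a panel with lesions in DNA repair or checkpoint genes.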

[7] = NCI Yeast Anticancer Drug Screen. Data for the wt2 strain (AID 169);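 also: 0% = growth of vehicle-treated yeast cultures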; settings: S. cerevisiae wt2 strain growth inhibition, active compounds read high
Procedure, shortened: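 Compound exposure of yeast; growth compared with vehicle controls; inhibition reported.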

[8] = NCI Yeast Anticancer Drug Screen. Data for the mlh1 strain (AID 171);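 also: 0% = growth of vehicle-treated control cultures of the same strain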; settings: S. cerevisiae mlh1 strain growth inhibition, active compounds read high
Procedure, shortened: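 Compounds are applied to a genetically altered yeast strain, and its growth is compared with that of vehicle-treated cultures to give percent inhibition.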

[9] = NCI Yeast Anticancer Drug Screen. Data for the sgs1 strain (AID 173);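 also: 0% = growth of vehicle-only control cultures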; settings: S. cerevisiae sgs1 mutant, active compounds read high
Procedure, shortened: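 Compounds applied to genetically altered yeast; growth compared with vehicle-treated cultures to give % inhibition.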

[10] = NCI Yeast Anticancer Drug Screen. Data for the mlh1 rad18 strain (AID 175); settings: S. cerevisiae mlh1 rad18 strain growth inhibition, active compounds read high
Procedure, shortened: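 Cells of a genetically altered yeast strain, deficient in DNA damage repair, were treated with compound. Their growth was then compared with that of vehicle-treated cultures to give inhibition.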

[11] = NCI Yeast Anticancer Drug Screen. Data for the rad18 strain (AID 177); settings: S. cerevisiae rad18 mutant growth inhibition, active compounds read high
Procedure, shortened: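 Compounds are applied to a repair-deficient yeast strain, and growth is compared with that of vehicle-treated cultures to give percent inhibition.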

[12] = NCI Yeast Anticancer Drug Screen. Data for the rad52 strain (AID 147);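 also: 0% = growth of vehicle-treated control cultures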; settings: S. cerevisiae rad52 mutant growth inhibition, active compounds read high
Procedure, shortened: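 DNA repair-defective yeast; compound exposure; growth scored against vehicle controls.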

[13] = NCI Yeast Anticancer Drug Screen. Data for the wt1 strain (AID 149);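 also: 0% = growth of vehicle-treated wt1 cultures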; settings: S. cerevisiae wt1 strain (SPY 50644) growth inhibition, active compounds read high
Procedure, shortened: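 Growth inhibition read against vehicle controls after compound exposure of the wt1 yeast strain.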

[14] = NCI Yeast Anticancer Drug Screen. Data for the rad50EPP+ strain (AID 151);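 also: 0% = growth of vehicle-treated control cultures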; settings: S. cerevisiae rad50 mutant strain, active compounds read high
Procedure, shortened: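 rad50EPP+ yeast treated with test compounds. Readout: growth vs vehicle control.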

[15] = NCI Yeast Anticancer Drug Screen. Data for the mgt1 strain (AID 153); settings: S. cerevisiae mgt1 mutant growth inhibition, active compounds read high
Procedure, shortened: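 Growth inhibition relative to vehicle controls was scored for the mgt1 yeast strain after compound exposure.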

[16] = NCI Yeast Anticancer Drug Screen. Data for the rad50 strain (AID 155);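 also: 0% = growth of vehicle-only cultures of the same strain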; settings: S. cerevisiae rad50 strain growth inhibition, active compounds read high
Procedure, shortened: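 Readout: growth inhibition relative to vehicle-treated cultures. Compound exposure was carried out in a genetically defined yeast strain deficient in DNA damage repair.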

[17] = at 5.0 µM (retest, dose inferred, filed as 0.5)
[18] = at 50.0 µM (retest, dose inferred, filed as 5.0)

Measured: growth inhibition

O=S(=O)(c1cccc(C(F)(F)F)c1)N1c2ccccc2-n2cccc2C1c1cccnc1 (centres undefined)
inactive: [1]; [17] 31% | [1]; at 11.0 µM 56% | [2]; at 1.2 µM -51% | [2]; at 3.7 µM -17% | [3]; [17] 18% | [4]; at 1.2 µM -16% | [4]; at 3.7 µM -19% | [5]; [17] 22% | [6]; at 1.2 µM -27% | [6]; at 3.7 µM 1% | [6]; [17] 25% | [6]; at 11.0 µM 62% | [7]; at 1.2 µM -23% | [7]; at 3.7 µM -41% | [7]; at 11.0 µM 60% | [8]; at 1.2 µM -43% | [8]; at 3.7 µM -15% | [9]; at 1.2 µM -40% | [9]; at 3.7 µM -21% | [10]; [17] 34% | [11]; at 1.2 µM -7% | [11]; at 3.7 µM 7%
active: [1]; at 33.0 µM 92% | [1]; [18] 97% | [1]; at 50.0 µM 94.8% | [1]; at 100.0 µM 89% | [2]; at 11.0 µM 73% | [2]; at 33.0 µM 94% | [2]; at 100.0 µM 89% | [3]; [18] 98% | [3]; at 50.0 µM 96.8% | [4]; at 11.0 µM 74% | [4]; at 33.0 µM 94% | [4]; at 100.0 µM 90% | [5]; [18] 96% | [5]; at 50.0 µM 93.9% | [6]; at 33.0 µM 94% | [6]; [18] 96% | [6]; at 50.0 µM 94.7% | [6]; at 100.0 µM 90% | [7]; at 33.0 µM 93% | [7]; at 100.0 µM 91% | [8]; at 11.0 µM 70% | [8]; at 33.0 µM 93% | [8]; at 100.0 µM 88% | [9]; at 11.0 µM 73% | [9]; at 33.0 µM 92% | [9]; at 100.0 µM 89% | [10]; [18] 96% | [10]; at 50.0 µM 95.5% | [11]; at 11.0 µM 85% | [11]; at 33.0 µM 93% | [11]; at 100.0 µM 89%

Cc1cccc(/C=N/NC(=S)NC2CCCCC2)n1
active: [16]; [18] 77% | [3]; at 50.0 µM 70.8% | [6]; [18] 79% | [6]; at 50.0 µM 72.7%
inactive: [12]; at 1.2 µM -8% | [12]; at 3.7 µM -9% | [12]; at 11.0 µM -8% | [12]; at 33.0 µM 9% | [12]; at 100.0 µM 6% | [13]; at 1.2 µM -7% | [13]; at 3.7 µM -6% | [13]; at 11.0 µM -4% | [13]; at 33.0 µM 10% | [13]; at 100.0 µM 6% | [14]; at 1.2 µM -8% | [14]; at 3.7 µM -8% | [14]; at 11.0 µM -13% | [14]; at 33.0 µM -13% | [14]; at 100.0 µM -12% | [15]; at 1.2 µM -5% | [15]; at 3.7 µM -8% | [15]; at 11.0 µM 19% | [15]; at 33.0 µM 20% | [15]; at 100.0 µM 21% | [16]; at 1.2 µM -7% | [16]; at 3.7 µM -9% | [16]; [17] -32% | [16]; at 11.0 µM -33% | [16]; at 33.0 µM 13% | [16]; at 50.0 µM 39.5% | [16]; at 100.0 µM 7% | [1]; at 1.2 µM 1% | [1]; at 3.7 µM -6% | [1]; [17] -23% | [1]; at 11.0 µM -5% | [1]; at 33.0 µM 11% | [1]; [18] 64% | [1]; at 50.0 µM 54.8% | [1]; at 100.0 µM 8% | [2]; at 1.2 µM -7% | [2]; at 3.7 µM -15% | [2]; at 11.0 µM -11% | [2]; at 33.0 µM 28% | [2]; at 100.0 µM 26% | [3]; [17] -25% | [3]; [18] 51% | [4]; at 1.2 µM -14% | [4]; at 3.7 µM -17% | [4]; at 11.0 µM -23% | [4]; at 33.0 µM 18% | [4]; at 100.0 µM 12% | [5]; [17] -24% | [5]; [18] 20% | [5]; at 50.0 µM 40.6% | [6]; at 1.2 µM -6% | [6]; at 3.7 µM -3% | [6]; [17] -30% | [6]; at 11.0 µM 16% | [6]; at 33.0 µM 32% | [6]; at 100.0 µM 20% | [7]; at 1.2 µM -4% | [7]; at 3.7 µM -4% | [7]; at 11.0 µM 1% | [7]; at 33.0 µM 26% | [7]; at 100.0 µM 18% | [8]; at 1.2 µM -6% | [8]; at 3.7 µM -4% | [8]; at 11.0 µM -3% | [8]; at 33.0 µM 12% | [8]; at 100.0 µM 8% | [9]; at 1.2 µM -3% | [9]; at 3.7 µM -2% | [9]; at 11.0 µM 9% | [9]; at 33.0 µM 40% | [9]; at 100.0 µM 29% | [10]; [17] -19% | [10]; [18] 55% | [10]; at 50.0 µM 62.5% | [11]; at 1.2 µM -5% | [11]; at 3.7 µM -4% | [11]; at 11.0 µM 3% | [11]; at 33.0 µM 20% | [11]; at 100.0 µM 19%

COc1ccc2nc3cccc([N+](=O)[O-])c3c(NCCNCCO)c2c1
inactive: [12]; at 1.2 µM 69% | [13]; at 1.2 µM -3% | [13]; at 3.7 µM 3% | [13]; at 11.0 µM 20% | [13]; at 33.0 µM 49% | [14]; at 1.2 µM 2% | [14]; at 3.7 µM 18% | [14]; at 11.0 µM 61% | [15]; at 1.2 µM -2% | [15]; at 3.7 µM 1% | [15]; at 11.0 µM 23% | [15]; at 33.0 µM 69% | [16]; at 1.2 µM 41% | [16]; [17] 36% | [1]; at 1.2 µM 17% | [1]; [17] 1% | [4]; at 1.2 µM -5% | [4]; at 3.7 µM -8% | [4]; at 11.0 µM -5% | [4]; at 33.0 µM 32% | [6]; at 1.2 µM -11% | [6]; at 3.7 µM -17% | [6]; [17] -31% | [6]; at 11.0 µM -11% | [6]; at 33.0 µM 36% | [6]; at 50.0 µM 67.7% | [7]; at 1.2 µM -2% | [7]; at 3.7 µM -1% | [7]; at 11.0 µM 4% | [7]; at 33.0 µM 35% | [8]; at 1.2 µM 1% | [8]; at 3.7 µM 21% | [8]; at 11.0 µM 50% | [10]; [17] 67%
active: [12]; at 3.7 µM 90% | [12]; at 11.0 µM 95% | [12]; at 33.0 µM 96% | [12]; at 100.0 µM 96% | [13]; at 100.0 µM 70% | [14]; at 33.0 µM 92% | [14]; at 100.0 µM 96% | [15]; at 100.0 µM 75% | [16]; at 3.7 µM 81% | [16]; at 11.0 µM 93% | [16]; at 33.0 µM 94% | [16]; [18] 98% | [16]; at 50.0 µM 85% | [16]; at 100.0 µM 95% | [1]; at 3.7 µM 75% | [1]; at 11.0 µM 95% | [1]; at 33.0 µM 96% | [1]; [18] 96% | [1]; at 50.0 µM 89.3% | [1]; at 100.0 µM 97% | [2]; at 1.2 µM 90% | [2]; at 3.7 µM 97% | [2]; at 11.0 µM 99% | [2]; at 33.0 µM 99% | [2]; at 100.0 µM 98% | [3]; [17] 78% | [3]; [18] 94% | [3]; at 50.0 µM 78.2% | [4]; at 100.0 µM 90% | [5]; [17] 81% | [5]; [18] 98% | [5]; at 50.0 µM 86.8% | [6]; [18] 90% | [6]; at 100.0 µM 96% | [7]; at 100.0 µM 94% | [8]; at 33.0 µM 80% | [8]; at 100.0 µM 88% | [9]; at 1.2 µM 80% | [9]; at 3.7 µM 89% | [9]; at 11.0 µM 93% | [9]; at 33.0 µM 95% | [9]; at 100.0 µM 95% | [10]; [18] 98% | [10]; at 50.0 µM 78.2% | [11]; at 1.2 µM 95% | [11]; at 3.7 µM 96% | [11]; at 11.0 µM 96% | [11]; at 33.0 µM 95% | [11]; at 100.0 µM 95%
